The nature of experiment [1]: Cellular Toxicity (caspase-3) NIH 3T3 (AID 666).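 Note: caspase signal read after 16 h compound exposure; 0% = DMSO basal and 100% = 100 µM tamoxifen stimulation.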 Summed up:
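Activity: caspase-3/7 induction, NIH 3T3 cells, 16 hr treatment at 37°C, luminescent Caspase-Glo detection; AC50 via Hill equation.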

Experiment [2] can be described thus: Cellular Toxicity (caspase-3) Renal Proximal Tubule (AID 667).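 Note: cells exposed to compound for 16 hours at 37 °C before detection; 0% = DMSO basal and 100% = 10 µM staurosporine.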 Summed up: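 Freshly isolated primary rat kidney proximal tubule cells, 1000/well, treated 16 hr at 37 °C, then Caspase-Glo 3/7 luminescence after 1 hr. Normalized to DMSO and 10 uM staurosporine; AC50 from Hill fit.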
Experiment [3] can be described thus: Cell Viability - LYMP2-001 (AID 921).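 Note: series mostly up to about 92 µM; 0% = DMSO only and full inhibition = tetraoctylammonium bromide control wells; nearly all actives have a fitted effect of over 70% in size.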 Summed up:
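Human lymphoblastoid LYMP2-001 cells, 2500 per well, in complete medium, treated 24 h at 37 C. Viability from cellular ATP by CellTiter-Glo luminescence; AC50 from Hill-equation fits of qHTS concentration-response.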

The nature of experiment [4]: MultiTox-Fluor Cytotoxicity Assay - LYMP1-001 - Dead Cells (AID 946).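 Note: cells exposed to compound for 16 h; 0% = DMSO and 100% = tetraoctylammonium bromide.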 Summed up:
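LYMP1-001 lymphoblastoid cells (2500/well) treated 16 h at 37 C. Dead-cell protease cleavage of bis-AAF-R110 read at Ex/Em 485/520. Normalized to DMSO and 15 uM tetraoctylammonium bromide; AC50 from Hill fits.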

Experiment [5] can be described thus: MultiTox-Fluor Cytotoxicity Assay - LYMP1-001 - Live Cells (AID 947).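 Note: 0% = DMSO only and full inhibition = tetraoctylammonium bromide control.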
Experiment [6] is described as follows: Cell Viability - LYMP1-002 - Assay at 16 hr (AID 948).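 Note: 0% = DMSO alone and full effect = 92 µM tetraoctylammonium bromide.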 Summed up: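 LYMP1-002 human lymphoblastoid cells, 2500/well, were treated with compounds for 16 hr at 37 C in complete medium. Viability was read as intracellular ATP by CellTiter-Glo luminescence, and AC50 was derived from a Hill fit to concentration-response data.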
For experiment [7], the target named is Guanine nucleotide-binding protein G(i) subunit alpha-1 (Homo sapiens) (UniProt P63096). The experiment in a line: qHTS Assay for Inhibitors of RGS12 GoLoco Motif Activity (Green Fluorophore) (AID 879).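 Note: 0% = labeled peptide with Gαi1 and full inhibition = labeled peptide alone without protein; negative values mean loss of peptide binding seen as reduced polarization.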 Summed up:
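A drop in FITC polarization marked displacement of the FITC-tagged RGS12 GoLoco peptide (10 nM) from Gαi1 (50 nM). Compounds were incubated 10 min at room temperature in Tris pH 7.5 buffer containing 150 mM NaCl, 0.1 mM GDP and 0.05% NP40; unlabeled peptide titration served as control.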

For experiment [8], the target named is Cytochrome P450 2C9 (Homo sapiens) (UniProt P11712). The experiment in a line: qHTS Assay for Inhibitors and Substrates of Cytochrome P450 2C9 (AID 883). Note: nearly all actives have a fitted effect of over 60% in size. Note: potency is the fitted concentration of half-maximal effect. Summed up:
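Luminescent read-out of deoxyluciferin hydroxylation, normalized to 57uM sulphaphenazole (AC100). Reaction: 10nM enzyme, 100uM Luciferin-H (equal to KM), 25mM KPO4, 10 min compound preincubation, then 60 min with NADPH regeneration, both at 37C.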
(In general: qHTS replaces the single test concentration by a dilution series.)

Experiment [9] in a line: qHTS Assay for Identification of Small Molecule Antagonists for NFkB Signaling Pathway (AID 895; active = well fitted inhibition curve with a large enough effect in the signal ratio, with a control signal flat, not every such curve was filed as active; the % refers to the signal ratio; note: % is set by controls: 0 for no effect and ±100 for the full control effect). Summed up:
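Beta-lactamase reporter read-out (460 and 530 nm emission ratio, 405 nm excitation, 2 hrs substrate loading RT) after 5 hr stimulation with 10 pM TNF alpha in compound-treated NFkB-bla ME-180 cells in low-serum medium.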

Experiment [10] has as its target Cytochrome P450 2C19 (Homo sapiens) (UniProt P33261). The experiment in a line: qHTS Assay for Inhibitors and Substrates of Cytochrome P450 2C19 (AID 899). Note: % is set by controls: 0 for no effect and ±100 for the full control effect; nearly all actives have a fitted effect of over 60% in size. Summed up: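 Luminescence readout of luciferin formed from 10uM Luciferin-H EGE (KM level) by 5 nM CYP2C19 in 50mM KPO4. 60 min NADPH-driven reaction at 37C after 10 min compound preincubation; data scaled to 57uM ketoconazole inhibition.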

The nature of experiment [11]: qHTS Assay for Identification of Small Molecule Agonists for Thrombopoietin (TPO) Signaling Pathway (AID 917). Note: % is set by controls: 0 for no effect and ±100 for the full control effect. Summed up:
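Stimulation at the TPO EC50 (26 pM final) was used to detect activators. Ba/F3 mouse cells bearing human TPO receptor and a luciferase reporter under the Glycoprotein IIb promoter were exposed to compounds for 24 hrs at 37 C.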

Experiment [12] addresses Muscarinic acetylcholine receptor M1 (Rattus norvegicus) (UniProt P08482). The experiment in a line: qHTS Assay for Antagonists of Acetylcholine Muscarinic M1 Receptor: Kinetic Measurement of Intracellular Calcium Response (AID 943).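 Note: Fluo-4 calcium signal as peak divided by basal fluorescence over 4 min; series mostly up to about 35 µM; nearly all actives have a fitted effect of over 75% in size.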 Summed up:
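Quantitative HTS in CHO-M1 (rat receptor) cells: 10 min compound exposure ahead of 100 nM carbachol, Fluo-4 fluorescence followed 4 min, value expressed as peak-to-basal ratio.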

The target is the same in experiment [13]. The experiment in a line: qHTS Assay for Antagonists of Acetylcholine Muscarinic M1 Receptor: Measurement of IP-One Response (AID 944). Note: nearly all actives have a fitted effect of over 75% in size. Summed up:
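Antagonism was measured as loss of carbachol-driven (EC80) IP1 accumulation in CHO cells carrying rat M1, using a homogeneous IP-One TR-FRET kit read at 620 and 665 nm.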

Experiment [14] has as its target Pyruvate kinase (Leishmania mexicana) (UniProt Q27686). The experiment in a line: qHTS Validation Assay for Inhibitors of Leishmania Mexicana Pyruvate Kinase (AID 945).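 Note: 0% = DMSO only neutral control wells.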 Summed up:
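The enzyme is a highly purified E451W mutant of LmPYK used at 0.2 nM. It converts 0.5 mM PEP and 0.1 mM ADP over 1 h at room temperature; product ATP is quantified by luciferase luminescence relative to DMSO controls.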

In experiment [15] the target is Cytochrome P450 3A4 (Homo sapiens) (UniProt P08684). The experiment in a line: qHTS Assay for Inhibitors and Substrates of Cytochrome P450 3A4 (AID 884). Note: series mostly up to about 57 µM; % is set by controls: 0 for no effect and ±100 for the full control effect; nearly all actives have a fitted effect of over 50% in size. Summed up:
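Luminescent readout of luciferin produced by CYP3A4 (20 nM) dealkylation of Luciferin-PPXE, 25 uM (its KM). NADPH-driven reaction ran 60 min at RT after 10 min compound preincubation; data scaled to 57 uM ketoconazole as 100% inhibition.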

Experiment [16] in a line: Confirmation and Secondary Assay for Modulators of Hemoglobin Beta Chain Splicing at IVS2 654 locus (AID 910).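 Note: HeLa cells stably carrying EGFP split by mutant beta-globin IVS2-654 intron; per-well total GFP intensity by laser scanning cytometry after 2-day treatment; % of control where 0% means no effect.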 Summed up:
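Readout: per-well total peak green fluorescence (488 nm ex, 500–520 nm em) from objects 5–250 µm, reflecting correct splicing of an EGFP-654 reporter. Compounds were applied for 2 days at 37 °C to overnight-plated HeLa EGFP-654 cells; controls were DMSO and 500 nM IVS2-654 PNA.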

Experiment [17] is described as follows: Confirmation and Secondary Assay for Modulators of Hemoglobin Beta Chain Splicing at IVS2 705 locus (AID 930).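 Note: HeLa cells stably expressing the EGFP-705 splicing reporter; GFP fluorescence per well restored by corrected splicing of the IVS2-705 intron in EGFP; series mostly up to about 46 µM; % of control where 0% means no effect.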 Summed up: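 Splice-correction reporter: EGFP cDNA split by beta-globin intron 2 bearing the 705 mutation, stably in HeLa. Compound incubation 2 days, 37C; fluorescent objects 5-250 µm summed per well.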
Experiment [18] can be described thus: qHTS Assay for Identification of Small Molecule Agonists for Hypoxia Response Element Signaling Pathway (AID 914; active = well fitted activation curve with a large enough effect in the signal ratio, with a control signal flat, not every such curve was filed as active; the % refers to the signal ratio; note: % of control where 0% means no effect). To be noted: ME-180 (cervical carcinoma) HRE-bla reporter, beta-lactamase ratio, CoCl2, 17 h; stronger effect = higher value. Summed up:
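Cells were plated overnight, pin-dosed with compound in a titration series, co-stimulated with EC50 CoCl2 and incubated 17 hours at 37 degrees Celsius. CCF4 substrate was then loaded, and AC50 values came from the 460nm/530nm ratio.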

Experiment [19] has as its target Cytochrome P450 2D6 (Homo sapiens) (UniProt P10635). The experiment in a line: qHTS Assay for Inhibitors and Substrates of Cytochrome P450 2D6 (AID 891). Note: potency is the fitted concentration of half-maximal effect; nearly all actives have a fitted effect of over 60% in size. Summed up:
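Luminescent read-out of luciferin formed by 5 nM human CYP2D6 demethylating 30 uM Luciferin-ME EGE (Km level) over 60 min at room temperature after NADPH regeneration addition. Data normalized to full inhibition by 1.43 uM quinidine.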

Several values for one entry are separate records, joined by “and”; a condition that tells them apart may be missing. Identical values can stand only once. A number with no mark means an inactive call. Inconclusive results are not listed. Activity calls are given as the source filed them. Unless noted, calls come from the whole dose curve; as a rule, active = well fitted curve in the direction sought with a large enough effect; inconclusive = small, poorly fitted or top-dose-only effect, or another doubt; inactive = no such curve, though single readings can be large; an effect the other way counts as inactive or inconclusive.

Sequence of Pyruvate kinase (Leishmania mexicana) (Q27686 2-499 E452W): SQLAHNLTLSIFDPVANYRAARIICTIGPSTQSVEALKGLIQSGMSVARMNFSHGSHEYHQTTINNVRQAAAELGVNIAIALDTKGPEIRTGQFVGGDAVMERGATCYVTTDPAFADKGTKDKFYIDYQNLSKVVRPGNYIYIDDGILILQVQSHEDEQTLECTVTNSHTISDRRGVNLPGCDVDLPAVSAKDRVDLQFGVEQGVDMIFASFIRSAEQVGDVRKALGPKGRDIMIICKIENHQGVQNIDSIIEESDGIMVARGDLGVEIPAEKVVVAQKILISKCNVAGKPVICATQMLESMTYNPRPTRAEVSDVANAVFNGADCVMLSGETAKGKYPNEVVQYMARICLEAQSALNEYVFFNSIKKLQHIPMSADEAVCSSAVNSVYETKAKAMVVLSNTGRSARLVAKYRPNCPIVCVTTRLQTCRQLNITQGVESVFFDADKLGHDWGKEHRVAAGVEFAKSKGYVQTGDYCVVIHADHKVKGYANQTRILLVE
Sequence of Guanine nucleotide-binding protein G(i) subunit alpha-1 (Homo sapiens) (P63096 whole entry, looked up): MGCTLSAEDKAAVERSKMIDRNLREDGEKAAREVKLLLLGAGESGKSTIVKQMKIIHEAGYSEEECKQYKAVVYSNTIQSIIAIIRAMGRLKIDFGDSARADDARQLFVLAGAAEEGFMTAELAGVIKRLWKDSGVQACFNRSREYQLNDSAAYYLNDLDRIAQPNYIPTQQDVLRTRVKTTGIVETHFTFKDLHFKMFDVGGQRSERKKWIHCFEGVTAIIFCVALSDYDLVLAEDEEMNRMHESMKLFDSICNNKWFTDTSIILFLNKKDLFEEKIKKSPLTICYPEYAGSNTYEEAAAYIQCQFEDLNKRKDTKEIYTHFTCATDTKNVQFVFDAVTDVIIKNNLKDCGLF
Sequence of Muscarinic acetylcholine receptor M1 (Rattus norvegicus) (P08482 whole entry, looked up): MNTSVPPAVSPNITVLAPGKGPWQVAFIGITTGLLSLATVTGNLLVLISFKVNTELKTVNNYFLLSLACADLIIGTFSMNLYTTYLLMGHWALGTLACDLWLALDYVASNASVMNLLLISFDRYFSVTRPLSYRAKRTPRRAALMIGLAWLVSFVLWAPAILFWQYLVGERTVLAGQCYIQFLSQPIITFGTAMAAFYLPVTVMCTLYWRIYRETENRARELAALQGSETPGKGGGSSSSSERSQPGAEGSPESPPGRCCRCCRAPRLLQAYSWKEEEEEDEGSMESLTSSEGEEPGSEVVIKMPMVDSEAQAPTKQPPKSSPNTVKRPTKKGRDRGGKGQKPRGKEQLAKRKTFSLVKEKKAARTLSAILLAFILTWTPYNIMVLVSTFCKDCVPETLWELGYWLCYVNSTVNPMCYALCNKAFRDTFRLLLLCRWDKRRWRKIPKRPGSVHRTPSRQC
Sequence of Cytochrome P450 3A4 (Homo sapiens) (P08684 whole entry, looked up): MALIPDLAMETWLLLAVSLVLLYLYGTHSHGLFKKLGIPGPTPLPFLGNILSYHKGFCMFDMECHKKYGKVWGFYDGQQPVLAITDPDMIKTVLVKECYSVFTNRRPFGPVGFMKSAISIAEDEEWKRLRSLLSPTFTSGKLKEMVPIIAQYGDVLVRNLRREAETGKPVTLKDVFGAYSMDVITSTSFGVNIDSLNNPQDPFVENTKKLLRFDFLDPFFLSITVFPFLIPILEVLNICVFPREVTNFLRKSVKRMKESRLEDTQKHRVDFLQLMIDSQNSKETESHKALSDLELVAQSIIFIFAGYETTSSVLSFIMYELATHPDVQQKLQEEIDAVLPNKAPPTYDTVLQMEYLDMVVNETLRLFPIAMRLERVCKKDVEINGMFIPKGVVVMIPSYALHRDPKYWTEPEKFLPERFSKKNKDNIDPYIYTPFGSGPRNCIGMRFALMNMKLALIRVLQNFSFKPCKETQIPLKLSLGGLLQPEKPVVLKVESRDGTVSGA
Sequence of Cytochrome P450 2C19 (Homo sapiens) (P33261 whole entry, looked up): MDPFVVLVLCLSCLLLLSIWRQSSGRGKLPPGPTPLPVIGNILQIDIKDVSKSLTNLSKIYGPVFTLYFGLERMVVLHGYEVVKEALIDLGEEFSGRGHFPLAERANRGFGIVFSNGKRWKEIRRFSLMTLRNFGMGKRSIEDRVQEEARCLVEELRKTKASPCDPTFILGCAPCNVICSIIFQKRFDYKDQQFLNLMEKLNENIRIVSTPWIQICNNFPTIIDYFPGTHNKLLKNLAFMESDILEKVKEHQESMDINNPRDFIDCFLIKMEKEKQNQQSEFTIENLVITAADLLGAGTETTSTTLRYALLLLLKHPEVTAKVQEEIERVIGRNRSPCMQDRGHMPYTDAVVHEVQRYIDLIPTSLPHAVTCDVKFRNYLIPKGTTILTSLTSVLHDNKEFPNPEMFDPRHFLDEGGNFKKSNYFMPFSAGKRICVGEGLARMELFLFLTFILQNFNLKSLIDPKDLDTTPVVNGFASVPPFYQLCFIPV
Sequence of Cytochrome P450 2C9 (Homo sapiens) (P11712 whole entry, looked up): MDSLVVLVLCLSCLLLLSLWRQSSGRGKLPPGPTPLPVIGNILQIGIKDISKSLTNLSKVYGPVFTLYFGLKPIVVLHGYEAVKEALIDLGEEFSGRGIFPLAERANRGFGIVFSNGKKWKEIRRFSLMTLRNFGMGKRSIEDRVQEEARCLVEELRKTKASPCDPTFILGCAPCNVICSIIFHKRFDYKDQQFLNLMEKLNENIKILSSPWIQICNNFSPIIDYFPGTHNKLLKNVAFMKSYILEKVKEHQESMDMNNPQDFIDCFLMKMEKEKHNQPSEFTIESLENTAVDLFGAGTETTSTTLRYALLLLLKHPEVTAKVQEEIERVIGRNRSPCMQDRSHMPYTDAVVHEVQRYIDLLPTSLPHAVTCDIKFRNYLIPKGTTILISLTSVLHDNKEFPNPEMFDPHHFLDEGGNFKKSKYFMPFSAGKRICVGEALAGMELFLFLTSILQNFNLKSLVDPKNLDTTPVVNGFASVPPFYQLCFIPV
Sequence of Cytochrome P450 2D6 (Homo sapiens) (P10635 whole entry, looked up): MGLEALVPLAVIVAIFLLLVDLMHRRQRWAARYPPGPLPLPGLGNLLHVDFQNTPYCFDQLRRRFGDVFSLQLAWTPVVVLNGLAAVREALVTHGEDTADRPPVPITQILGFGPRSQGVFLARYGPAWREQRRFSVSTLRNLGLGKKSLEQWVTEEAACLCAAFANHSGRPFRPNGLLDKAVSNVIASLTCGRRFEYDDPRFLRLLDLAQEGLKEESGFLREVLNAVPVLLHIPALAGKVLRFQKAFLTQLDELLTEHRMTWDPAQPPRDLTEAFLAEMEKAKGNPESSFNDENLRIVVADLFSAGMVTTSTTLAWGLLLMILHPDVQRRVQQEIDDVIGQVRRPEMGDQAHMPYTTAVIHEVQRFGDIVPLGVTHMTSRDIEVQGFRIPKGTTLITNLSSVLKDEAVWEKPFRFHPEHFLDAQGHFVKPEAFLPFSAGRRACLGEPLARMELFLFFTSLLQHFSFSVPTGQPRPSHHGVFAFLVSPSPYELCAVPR

On to `CCCCC(CC)COC(=O)c1ccccc1C(=O)OCC(CC)CCCC` (centres undefined), for which the result in [1], in [2] and in experiment [4] was inactive. Also, the Potency entry in experiment [3], in experiment [5] and in experiment [6] was “inactive” in each case.

`O=[N+]([O-])c1c2ccccc2cc2ccccc12`: the compound was classed as inactive in experiment [1], in experiment [2] and in experiment [4]. Moreover, the Potency result in experiment [3], in experiment [5] and in experiment [6] was “inactive” throughout.

Turning to `Cn1cnc(CCN)c1`, the compound was classed as inactive in [7], in [11] and in experiment [14]. The Potency entry in [8], in [9], in [10], in experiment [12] and in experiment [13] was “inactive” each time.

On to `CCCCCCCCc1ccc(O)cc1`, for which the compound was called inactive in experiment [1], in experiment [2] and in experiment [4]. Besides, the Potency entry in experiment [15], in experiment [3], in [5] and in experiment [6] was “inactive” in each case.

Take `C1CCC(NC2CCCCC2)CC1`: the call in experiment [1], in experiment [2] and in experiment [4] was inactive. Further, the Potency result in [15], in [3], in experiment [5] and in [6] was “inactive” each time.

`CN(C)NC(=O)CCC(=O)O`: the compound was called inactive in [1], in experiment [2] and in experiment [4]. The Potency entry in experiment [15], in experiment [3], in [5] and in [6] was “inactive” each time.

On to `Cc1cc(O)ccc1Cl`, for which the compound was called inactive in experiment [1], in experiment [2], in [17] and in [4]. For the same compound, the Potency result in experiment [15], in experiment [16], in [3], in [5] and in experiment [6] was “inactive” each time.

Take `CCOP(=O)(NC(C)C)Oc1ccc(SC)c(C)c1` (centres undefined): the compound was called inactive in [1], in experiment [2] and in experiment [4]. The Potency entry in experiment [3] and in [6] was “inactive” throughout.

Regarding `NCCc1c[nH]c2ccc(O)cc12`, the compound was called inactive in experiment [7], in [11] and in experiment [14]. In [9], the Potency entry was “inactive”. The activation in experiment [18] was 17.2% and 2.69%.

Turning to `NCc1cc(=O)[nH]o1`, the compound was called inactive in experiment [7], in [11] and in experiment [14]. The Potency entry in experiment [10], in experiment [12] and in experiment [13] was “inactive” each time.

For the compound `CC(C)c1ccc2c(c1)c(SC(C)(C)C)c(CC(C)(C)C(=O)O)n2Cc1ccc(Cl)cc1`, the Potency in experiment [8] was 6.31 µM (active).

In the case of `NC(N)=NOCCC(N)C(=O)O` (centres undefined), the result in experiment [7], in experiment [11], in experiment [17] and in experiment [14] was inactive. Moreover, the Potency entry in [16] and in [12] was “inactive” each time.

On to `CNCCc1ccc(O)c(O)c1`, for which the result in experiment [7] and in [14] was inactive. The Potency entry in [12] and in [13] was “inactive” each time.

Take `CCC(=O)OC1CCC2C3CCC4=CC(=O)CC[C@@]4(C)C3CC[C@]12C` (some centres undefined): the Potency entry in [16] was “inactive”. Moreover, the call in experiment [17] was inactive.

In the case of `O=C(N[C@H]1CN2CCC1CC2)c1ccc(Cl)cc1`, the Potency result in [15] is “inactive”.

On to `c1ccc2sc(C3(N4CCCCC4)CCCCC3)cc2c1`, for which the result in experiment [7] and in experiment [14] was inactive. In addition, the Potency in experiment [19] was 3.16 µM (active). Also, the Potency result in experiment [13] was “inactive”.

Regarding `O=C(O)CC[N+](=O)[O-]`, the compound was classed as inactive in experiment [7], in experiment [11], in experiment [17] and in experiment [14]. In addition, the Potency result in [15], in experiment [9] and in experiment [13] was “inactive” in each case.

Take `CCCCCCCCCCCCCCCC[N+](C)(C)C`: the Potency result in experiment [15] and in experiment [16] was “inactive” in each case. For the same compound, the call in experiment [17] was inactive.

Values taken from PubChem BioAssay (NCATS).
